C diff growth: blocks growth of Clostridium difficile. Clostridium difficile clinical isolate growth, OD600, 24 h; active compounds read low. growth activity, negative = inhibition, % at 16 µg/mL (by protocol). hit rate 0.25% among 86,000. AID 1259249;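 active = mean growth activity at or below -80% and every replicate also at or below -80%; inconclusive = mean at or below -80% but some replicate above -80%; inactive = mean growth activity above -80%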;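 also: 0% = DMSO wells and -100% = levofloxacin 16 µg/mL wells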
T cruzi growth-1: blocks T. cruzi growth in NIH3T3 culture | inhibition, % at 8.34 µM | hit rate 5.9% among 77,000 | T. cruzi beta-gal in NIH3T3, GalScreen luminescence, 90 h;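 active = mean inhibition above about 93%, with at least 55% of replicates each passing it, limit read from the data, passing the limit was not always enough; inconclusive = only one of those two conditions holds; inactive = neither condition holds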
Pf Dd2 inh: inhibitors of Plasmodium falciparum Dd2 growth | P. falciparum Dd2 growth, SYBR Green, 72 h; active compounds read low | activity change, % at 10 µM | hit rate 2.3% among 94,000 | AID 1159554; in the data active = activity change below about -80%; inconclusive = no clear call, values can overlap the other calls
T cruzi growth-2: blocks T. cruzi growth in NIH3T3 host cells; shares compounds with T cruzi growth-1; T. cruzi beta-gal in NIH3T3, GalScreen luminescence, 90 h; inhibition, % at 8.35 µM; hit rate 72% among 5,600; AID 651739;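 active = mean replicate inhibition above about 95% and at least 55% of replicates individually reaching it, limit read from the data; inconclusive = only one of the two criteria is met; inactive = neither criterion is met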
T cruzi growth-3: inhibitors of T. cruzi proliferation; shares compounds with T cruzi growth-1; T. cruzi beta-gal in NIH3T3, GalScreen luminescence, 90 h; inhibition, % at 2.09 µM; hit rate 21% among 5,600; AID 651740;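 active = mean inhibition above about 95%, with at least 55% of replicates also reaching it, limit read from the data; inconclusive = meets just one of the two conditions; inactive = meets neither condition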;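 also: plate controls were neutral control median for no effect and positive control median for full effect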
NIH3T3 tox: kills mouse NIH/3T3 fibroblasts; shares compounds with T cruzi growth-1; cytotoxicity (signal decrease), % at 8.35 µM; NIH/3T3 viability, CellTiter-Glo ATP luminescence, 90 h; hit rate 14% among 5,600; AID 651742;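 active = mean signal decrease across replicates above about 35% based on untreated-well scatter, with enough replicates individually passing, limit read from the data; inconclusive = no rule stated though some were filed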;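 also: 0% = median of neutral control wells and 100% = median of positive control wells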
NIH3T3 tox 2: cytotoxicity in mouse NIH/3T3 fibroblasts. shares compounds with T cruzi growth-1. NIH/3T3 viability, CellTiter-Glo ATP luminescence, 90 h. inhibition, % at 24.9 µM. hit rate 56% among 5,600. AID 651744;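 active = mean loss of cell viability signal at or above a set limit, and enough replicates individually reaching it; inconclusive = meets only the mean limit or only the replicate share; inactive = meets neither condition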;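 also: 0% = median of neutral control wells and 100% = median of positive control wells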
An asterisk follows results filed as active; ? = inconclusive; . = not tested or not shown; ! = not active in a repeat. In the library only some 6.7% were active in any assay of this set; here they are far more common.

SMILES	C diff growth	T cruzi growth-1	Pf Dd2 inh	T cruzi growth-2	T cruzi growth-3	NIH3T3 tox	NIH3T3 tox 2
O=C(NC1CCC1)[C@@H]1[C@@H](CO)[C@@H]2Cn3c(ccc(-c4ccc(F)cc4)c3=O)[C@H]1N2	0	10	.	.	.	.	.
Cc1ccc(S(=O)(=O)Nc2ccc3c(c2)C(=O)N([C@H](C)CO)C[C@H](C)[C@H](CN(C)Cc2ccc(C(F)(F)F)cc2)OCCCC[C@H](C)O3)cc1	3	.	-75	.	.	.	.
COCc1cn(CC[C@H]2CC[C@H](NC(=O)Nc3ccc(OC)cc3)[C@H](CO)O2)nn1	6	13	-17	.	.	.	.
CO[C@H]1CN(C)C(=O)c2ccc(NC(=O)c3ccccc3F)cc2OC[C@H](C)N(C(C)=O)C[C@H]1C	.	18	-14	.	.	.	.
C[C@H]1CN([C@@H](C)CO)C(=O)c2cc(C#Cc3cccc(F)c3)cnc2O[C@@H]1CN(C)C(=O)c1ccccc1F	7	110*	?	101*	28	-20	0
O=C(C[C@H]1CC[C@@H]2[C@H](COC[C@H](O)CN2Cc2ccc3c(c2)OCO3)O1)N1CCOCC1	.	26	1	.	.	.	.
C[C@H](CO)N1C[C@H](C)[C@H](CN(C)Cc2cccc(F)c2)Oc2cc(-c3ccccc3)ccc2S1(=O)=O	13	120*	-40	108*	69	25	104*
N#C[C@H]1[C@H](c2ccc(C#CC3CC3)cc2)[C@@H](CO)N1S(=O)(=O)c1ccccc1	4	97*	-58	100*	103*	3	13
COc1ccccc1CN1C[C@H](C)[C@@H](OC)CN(C)C(=O)c2cc(NC(C)=O)ccc2OC[C@H]1C	.	-15	-23	.	.	.	.
Cc1noc(C)c1NC(=O)Nc1ccc2c(c1)C(=O)N([C@H](C)CO)C[C@H](C)[C@H](CN(C)S(=O)(=O)c1ccc(Cl)cc1)OCCCC[C@H](C)O2	-24	?	-67	55	-43	-21	-30
CCCNC(=O)N[C@H]1C=C[C@@H](CC(=O)NC2CCC2)O[C@@H]1CO	0	.	-23	.	.	.	.
CC(C)C#Cc1ccc([C@H]2[C@H](C#N)N(C(=O)c3ccccn3)[C@H]2CO)cc1	-5	81	-3	.	.	.	.
O=C(C[C@H]1CC[C@@H]2[C@H](COC[C@H](O)CN2C(=O)Nc2ccc(Cl)c(Cl)c2)O1)NCc1ccc(Cl)c(Cl)c1	.	106*	-8	96*	73	23	104*
CCC(=O)Nc1ccc2c(c1)C(=O)N(C)C[C@@H](OC)[C@@H](C)CN(CCc1ccccc1)[C@@H](C)CO2	.	-12	11	.	.	.	.
C[C@@H]1CCCCO[C@H](CN(C)S(=O)(=O)c2ccc(Cl)cc2)[C@@H](C)CN([C@H](C)CO)C(=O)c2cc(NC(=O)C3CCCCC3)ccc2O1	0	36	-58	.	.	.	.
COc1ccc(CN(C)C[C@H]2Oc3ccc(NC(=O)c4ccncc4)cc3CC(=O)N([C@@H](C)CO)C[C@H]2C)cc1	-6	3	10	.	.	.	.
C[C@H]1CN([C@@H](C)CO)S(=O)(=O)c2ccc(C#CCN(C)C)cc2O[C@H]1CN(C)Cc1ccccc1	1	?	-43	105*	64	22	39*
O=C(C[C@@H]1C[C@@H]2c3cc(NS(=O)(=O)c4ccc(F)cc4)ccc3O[C@@H]2[C@H](CO)O1)NCc1ccc(Oc2ccccc2)cc1	-1	105*	-59	100*	-20	4	11
C[C@@H]1CN([C@H](C)CO)C(=O)CCCn2nncc2CO[C@@H]1CN(C)S(=O)(=O)c1cccc(F)c1	1	144*!	7	103*	1	14	19
C[C@H](CO)N1C[C@H](C)[C@@H](CN(C)C(=O)Cc2ccncc2)Oc2cc(C#Cc3ccccc3F)ccc2S1(=O)=O	-5	.	-51	.	.	.	.
N#Cc1ccc(-c2ccc([C@@H]3[C@@H](CO)N4CCCCN(C(=O)Nc5ccc(F)cc5)C[C@H]34)cc2)cc1	17	23	-19	.	.	.	.
C[C@@H]1CN([C@@H](C)CO)C(=O)c2cc(NC(=O)Nc3cccc4ccccc34)ccc2O[C@@H]1CN(C)Cc1ccc2c(c1)OCO2	19	14	-36	.	.	.	.
O=C(NCC[C@@H]1CC[C@@H](NC(=O)C2CCC2)[C@H](CO)O1)c1cnccn1	.	52	3	.	.	.	.
N#Cc1cccc(-c2ccc([C@@H]3[C@@H](CO)N4CCCCN(C(=O)Nc5cccc(F)c5)C[C@@H]34)cc2)c1	22	104*	-29	110*	72	28	87*
C[C@@H]1CCCCO[C@@H](CN(C)C(=O)Nc2ccc3c(c2)OCO3)[C@@H](C)CN([C@@H](C)CO)C(=O)c2cc(NC(=O)CCCN(C)C)ccc2O1	-2	.	-3	.	.	.	.
SMILES	C diff growth	T cruzi growth-1	Pf Dd2 inh	T cruzi growth-2	T cruzi growth-3	NIH3T3 tox	NIH3T3 tox 2
C[C@H](CO)N1C[C@H](C)[C@@H](CN(C)C(=O)c2ccccc2F)Oc2ncc(C#Cc3ccccc3)cc2C1=O	-5	37	-79	.	.	.	.
COc1ccc(C(=O)Nc2ccc3c(c2)C(=O)N(C)C[C@H](OC)[C@H](C)CN[C@@H](C)CO3)cc1	.	-31	0	.	.	.	.
C[C@@H]1CN([C@@H](C)CO)C(=O)c2cc(C#Cc3ccccn3)cnc2O[C@@H]1CN(C)CC1CCCC1	.	38	-8	.	.	.	.
COc1ccc(CN2CC3(CN(C(=O)Cc4ccncc4)C3)c3c([nH]c4cc(OC)ccc34)[C@H]2CO)cc1	2	.	-56	.	.	.	.
Cc1ccccc1-c1ccc([C@H]2[C@@H](CO)N3CCCCN(C(=O)Nc4cccc(F)c4)C[C@@H]23)cc1	10	87	23	.	.	.	.
C[C@@H]1CN([C@@H](C)CO)C(=O)c2cc(C#Cc3ccccc3)cnc2O[C@@H]1CN(C)C(=O)c1ccccc1F	-10	-7	-45	.	.	.	.
CCCC#Cc1ccc([C@@H]2[C@H](C#N)N(C(=O)C3CC3)[C@H]2CO)cc1	18	98*	-30	107*	108*	18	7
CO[C@H]1CN(C)C(=O)c2cc(NC(=O)C3CCOCC3)ccc2OC[C@H](C)N(Cc2nccs2)C[C@@H]1C	.	-31	24	.	.	.	.
COc1ccccc1NC(=O)N[C@H]1CC[C@@H](CCn2cc(-c3ccccc3OC)nn2)O[C@@H]1CO	-5	137*	-22	47	40	-2	23
CN(C)CC(=O)N1[C@@H](C#N)[C@@H](c2ccc(C#CC3CCCCC3)cc2)[C@@H]1CO	7	42	14	.	.	.	.
O=C(NCC[C@H]1CC[C@@H](NS(=O)(=O)c2cccc(F)c2)[C@H](CO)O1)c1cnccn1	1	-4	6	.	.	.	.
